Test results taken from PubChem BioAssay AID1671463 (Sanford-Burnham Center for Chemical Genomics, 2021).
Screen size: about 370,000 compounds; about 520 (0.14%) were called active. Cut-off read from the data, not from the text of the source: active = activation above about 40%; inactive = the rest. The full list was thinned out, with actives kept by preference.

The compounds below were run against Atrial natriuretic peptide receptor 1 (Homo sapiens) (UniProt P16066) (assay: GC-A stimulated cGMP production enhancers – HEK293 GC-A cells, cGMP TR-FRET, EC30 ANP, primary screen (AID 1671463)). Settings: at 10 µM, stronger effect = higher value, 0% at EC30 ANP, 100% saturating ANP.
Atrial natriuretic peptide receptor 1 (Homo sapiens), sequence (P16066 whole entry, looked up): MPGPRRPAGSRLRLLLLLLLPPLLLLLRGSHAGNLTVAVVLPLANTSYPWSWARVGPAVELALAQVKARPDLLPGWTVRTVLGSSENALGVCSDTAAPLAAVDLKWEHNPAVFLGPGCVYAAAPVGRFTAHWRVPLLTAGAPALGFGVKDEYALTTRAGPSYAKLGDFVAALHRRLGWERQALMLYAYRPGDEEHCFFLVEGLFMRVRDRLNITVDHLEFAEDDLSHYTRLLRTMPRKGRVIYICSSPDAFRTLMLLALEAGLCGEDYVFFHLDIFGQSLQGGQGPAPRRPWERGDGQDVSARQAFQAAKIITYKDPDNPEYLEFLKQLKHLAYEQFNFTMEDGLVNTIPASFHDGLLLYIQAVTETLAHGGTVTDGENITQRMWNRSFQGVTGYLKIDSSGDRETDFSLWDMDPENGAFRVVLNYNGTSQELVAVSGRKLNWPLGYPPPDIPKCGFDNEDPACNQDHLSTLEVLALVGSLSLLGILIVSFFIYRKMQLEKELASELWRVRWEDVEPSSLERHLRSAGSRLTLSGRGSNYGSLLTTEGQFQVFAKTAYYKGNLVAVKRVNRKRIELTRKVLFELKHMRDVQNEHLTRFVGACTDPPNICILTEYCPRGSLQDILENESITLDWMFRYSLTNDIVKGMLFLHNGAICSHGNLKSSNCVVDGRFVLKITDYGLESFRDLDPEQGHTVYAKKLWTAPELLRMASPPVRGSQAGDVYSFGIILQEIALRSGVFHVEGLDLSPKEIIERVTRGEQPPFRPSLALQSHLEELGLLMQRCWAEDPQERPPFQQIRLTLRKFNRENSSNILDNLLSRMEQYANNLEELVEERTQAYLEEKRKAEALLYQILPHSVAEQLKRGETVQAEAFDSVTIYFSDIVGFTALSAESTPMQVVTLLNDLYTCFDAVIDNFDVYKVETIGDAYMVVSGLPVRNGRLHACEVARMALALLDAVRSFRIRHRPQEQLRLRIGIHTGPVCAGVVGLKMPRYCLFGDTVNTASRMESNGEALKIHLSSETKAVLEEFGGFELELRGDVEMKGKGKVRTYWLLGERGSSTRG

activation, active:
CCOC(=O)c1c(C)[nH]c(=S)c(C#N)c1-c1ccccc1 49.5%
Cc1nc(Cl)c2oc3ccccc3c2n1 41.1%
CCOc1c(Br)cc(/C=C2\C(=O)N(CCC#N)N=C2C)cc1OC 40.1%
O=C1C=CC(=O)N1c1ccc(N2CCCCC2)cc1 50.5%
Cc1cc(C)nc(S/C=C/C(=O)c2ccccc2)n1 43.5%

activation, inactive:
CCn1c(CSc2nc(C)cc(C)n2)nnc1SCC(N)=O -2.17%
O=C(CN1C2CCC1CC(NC(=O)C1CC1)C2)NCc1ccccc1 (stereo unspecified) 0.13%
CCC(=O)Nc1ccc(-c2ccc(N3CCCCC3)nn2)cc1 1.98%
Cc1ccc(S(=O)(=O)N2C[C@@H]3CCCC[C@@H]3[C@@H](C)[C@H]2c2cn(Cc3ccccc3)c3ccc(F)cc23)cc1 3.1%
Cc1ccc(S(=O)(=O)NNC(=S)NC(C)(C)C)cc1 4.04%
C=C1CCN([C@H](C(=O)NCc2cc(OC)c(OC)c(OC)c2)C(C)C)S(=O)(=O)c2ccccc21 4.37%
CC#CC[N+](C)(C)CCCCCC 1.8%
CCc1ccc(Oc2coc3cc(OC(=O)c4cc5ccccc5oc4=O)ccc3c2=O)cc1 -3.3%
CC1CCN(CCCNC(=O)CN2C(=O)CSc3ccc(S(=O)(=O)N4CCCCC4)cc32)CC1 3.44%
O=C(CSc1nc2ccccc2n1Cc1ccccc1)NNC(=S)Nc1ccccc1 0.91%
Cn1c(=O)c2c(nc(N/N=C/c3cccs3)n2Cc2ccc(Br)cc2)n(C)c1=O 18.6%
COCCCNC(NC(=O)c1ccc(OC)cc1)C(Cl)(Cl)Cl (stereo unspecified) -6.96%
Cc1cc(C)c(C#N)c(SCS(=O)c2ccc(C(C)(C)C)cc2)n1 (stereo unspecified) 4.18%
Cc1nc(CNc2ncnc3ccc(-c4ccc5c(c4)OCO5)cc23)cs1 5.54%
Nc1c(N(CCO)C(=O)C2CCCCC2)c(=O)[nH]c(=O)n1Cc1ccccc1 -4.4%
COC(=O)c1ccc(C2C3=C(Nc4nnnn42)c2ccccc2OC3)cc1 (stereo unspecified) 1.48%
Nc1ccc(N=Nc2ccccc2Cl)c(N)n1 38.8%
O=C(Nc1cccc(Br)c1)C1CC(=O)N(C2CCCC2)C1 (stereo unspecified) 0.08%
Cc1cc(C)nc(NC(=O)Nc2ccccc2C(F)(F)F)n1 9.79%
Cc1ccccc1CN(c1ccc(C(=O)NCC2CCCO2)cc1)S(C)(=O)=O (stereo unspecified) 2.8%
O=C(NCCCN1CCCCCC1)c1ccc(N2CCCC2=O)cc1 -0.43%
O=C(NCCCO)/C(=C\C=C\c1ccccc1)NC(=O)c1ccccc1Cl 1.06%
CCOc1ccccc1N1CCN(C(=S)Nc2ccc(S(N)(=O)=O)cc2)CC1 2.84%
C#CCCN([C@H](C(=O)OC)C(C)C)S(=O)(=O)c1ccc(F)cc1Br -5.17%
COc1cc(CNc2ncn[nH]2)ccc1OCc1ccccc1C 0.42%
CCN(CC(=O)Nc1cc(Cl)ccc1C)C(=O)CSCc1ccc(C)cc1 -0.6%
CN(C)/C(=N\OC(=O)c1ccccc1)c1nonc1N -2.63%
CC(C)=CCN1CCN(Cc2ccc(Oc3ncccn3)cc2)CC1CCO (stereo unspecified) -0.64%
COc1ccnc2c1c(=O)n(Cc1cccc(F)c1)c(=O)n2C 8.86%
CCOc1cc(/C=N/O)ccc1OCc1ccccc1F -0.44%
COc1ccc(C2CC(c3cccc(OC)c3)=NN2c2ccc(S(N)(=O)=O)cc2)cc1 (stereo unspecified) 6.44%
CC(C)c1cc(C(N)=O)c(NC(=O)c2cccc(COc3ccc(Br)cc3)c2)s1 -1.61%
CSCC[C@H](NC(=O)NC1CCCC1)C(=O)O 0.42%
CC(C)CCSc1ncnc2c1oc1nc3c(cc12)COC(C)(C)C3 -1.1%
C=CCOc1ccc(/C=N/NC(=O)C(C)Sc2ccccn2)cc1OCC (stereo unspecified) 1.12%
O=C(c1ccc(F)c(S(=O)(=O)N2CCOCC2)c1)N(CCc1ccccc1)Cc1ccccc1 -3.51%
